Results on three sequences are retold here after publication PMC8384837, “Expanding the binding specificity for RNA recognition by a PUF domain”.

For the experiment, the target named is PUM1 PUF domain R8-KFC (Homo sapiens, UniProt Q14671 828-1176, N1122K;Y1123F;Q1126C). Briefly: yeast three-hybrid, YBZ-1, SC-Leu-His + 0.5 mM 3-AT, 4 days. The note with it: tags: N-Gal4 AD-HA kept; label: inside an RPR1-promoter hybrid RNA with tandem MS2 sites; ssRNA. Put shortly:
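Each repeat of the Pumilio-1 PUF domain was randomized at its three base-contacting residues, and these libraries were co-expressed from a centromeric plasmid with matching RNA elements in strain YBZ-1. After four days on SC-Leu (input) or SC-Leu-His + 0.5 mM 3-AT (selection), the repeat regions were PCR-amplified and Illumina-sequenced. The interaction score compares variant frequency between input and selection as a log change, computed in log2 with a pseudocount of 1 for absent variants.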
For “GGCUAGAACUAGUGGAUCCCCCGGCGCCCGGCGGCUCGAGCCCGGGUAAGGGUAAAUAGUCUGCAUGCCGCCGGGCGCCAUGCCUGCAGGUCGACUCUAGAAAACAUG”, the binding signal is 2.66 log2 enrichment (interaction score). Regarding “GGCUAGAACUAGUGGAUCCCCCGGCGCCCGGCGGCUCGAGCCCGGGUAAGCGUAAAUAGUCUGCAUGCCGCCGGGCGCCAUGCCUGCAGGUCGACUCUAGAAAACAUG”, the binding signal is 6.35 log2 enrichment (interaction score).

Regarding “GGCUAGAACUAGUGGAUCCCCCGGCGCCCGGCGGCUCGAGCCCGGGUAAGUGUAAAUAGUCUGCAUGCCGCCGGGCGCCAUGCCUGCAGGUCGACUCUAGAAAACAUG”, the binding signal is 2.49 log2 enrichment (interaction score).
